Data reported in PubChem BioAssay AID588323 (National Center for Advancing Translational Sciences (NCATS), 2011).
Calls of active or inactive are those of the source. Entries that show only a call come without a potency. Calls come from the whole dose curve; as a rule, active = well fitted curve in the direction sought with a large enough effect; inconclusive = small, poorly fitted or top-dose-only effect, or another doubt; inactive = no such curve, though single readings can be large or run the other way.

Assay: Confirmatory Assay to Find Inhibitors of T. brucei phosphofructokinase: Cytotoxictity in MRC5
Conditions: cell viability; Potency: MRC5 cytotoxicity; series mostly up to 46.1 µM
Description: Various species of the protozoan family Trypanosomatidae are responsible for a range of serious human diseases in tropical and subtropical areas of the world. […] Many of the disorders caused by trypanosomatids are fatal if left untreated, but most currently used drugs are inefficient and toxic.
Oxidative metabolism involving the mitochondrial tricarboxylic acid cycle and oxidative phosphorylation are repressed in these parasites, and recent RNA interference (RNAi) experiments have shown that even partial depletion of certain individual glycolytic enzymes can lead to the death of cultured parasites. One such glycolytic enzyme, phosphofructokinase (PFK), catalyzes the formation of fructose-1,6-bisphosphate (F1,6BP) and ADP from fructose-6-phosphate (F6P) and ATP, and in many metabolic circumstances makes an important contribution to the control of flux through the glycolytic pathway. As a specific glycolytic target, PFK is particularly attractive as it catalyzes the first irreversible step in glycolysis, and structural and kinetic studies have shown very substantial and essential differences from corresponding host enzymes, allowing for the discovery of parasite-selective inhibitors.
Confirmed qHTS active compounds were tested for toxicity against the MRC-5 human lung fibroblast cell lines. This line havs historically been used as representative human cells in in vitro Trypanosoma assays, and so provide a relevant surrogate for human cells in testing Tb PFK inhibitor toxicity.
NIH Chemical Genomics Center [NCGC]
NIH Molecular Libraries Probe Centers Network [MLPCN]
Assay Submitter (PI): Malcom Walkinshaw, University of Edinburg
MRC5 cells were dispensed into white solid 1536-microwell plates in 5 uL media (high glucose DMEM, 10% FBS) with a Thermo Multidrop. The plates were incubated at 37 degrees Celsius for 2 hours, and subsequently treated with compounds using the Kalypsys pin tool, delivering 23 nL of test compounds to each well. The plates were then incubated for an additional 72 hours at 37 degrees Celsius. Cytotoxicity was assessed by adding 2.5 uL of Cell-Titer Glo (Promega, Madison, WI) via Multidrop, incubating at room temperature for 10 min and reading luminescence on the Perkin Elmer ViewLux using a 1 second exposure and 1x binning. DMSO-treated cells were included as negative control, while media-only wells were used as a positive control equivalent to 100% cell toxicity for the sake of data normalization.

SMILES	Potency
Cc1cc(NS(=O)(=O)c2ccc(NCCc3ccc(Cl)c(Cl)c3)cc2)no1	inactive
O=C(Cc1ccc(Cl)c(Cl)c1)Nc1ccc(S(=O)(=O)Nc2ccc(C(=O)O)cc2)cc1	inactive
Cc1cc(NS(=O)(=O)C2CCN(C(=O)Cc3ccc(Cl)c(Cl)c3)CC2)no1	inactive
CCOC(=O)c1cccc(NS(=O)(=O)c2ccc(NC(=O)Cc3ccc(Cl)c(Cl)c3)cc2)c1	inactive
Cc1cc(NS(=O)(=O)c2ccc(NC(=O)CCc3ccc(Cl)c(Cl)c3)cc2)no1	inactive
Cc1cc(NS(=O)(=O)c2ccc(NC(=O)c3ccc(Cl)c(Cl)c3)cc2)no1	inactive
Cc1cc(NS(=O)(=O)c2ccc(C(=O)NCc3ccc(Cl)c(Cl)c3)cc2)no1	inactive
O=C(Cc1ccc(Cl)c(Cl)c1)Nc1ccc(S(=O)(=O)Nc2cccc(O)c2)cc1	inactive
Cc1cc(NS(=O)(=O)c2ccc(NC(=O)C(C)(C)c3ccc(Cl)c(Cl)c3)cc2)no1	inactive
O=C(Cc1ccc(Cl)c(Cl)c1)Nc1ccc(S(=O)(=O)Nc2ccon2)cc1	inactive
Cc1cc(N[S+](=O)([O-])c2ccc(NC(=O)Cc3ccc(Cl)nc3)cc2)no1	inactive
COc1ccc(CC(=O)Nc2ccc(S(=O)(=O)Nc3cc(C)on3)cc2)cc1OC	inactive
Cc1cc(NS(=O)(=O)c2ccc(NC(=O)Cc3ccc(Cl)c(F)c3)cc2)no1	inactive
Cc1cc(NS(=O)(=O)c2ccc(NC(=O)Cc3ccc(C)c(C)c3)cc2)no1	inactive
Cc1cc(NS(=O)(=O)CCNC(=O)Cc2ccc(Cl)c(Cl)c2)no1	inactive
Cc1cc(NC(=O)c2csc(NC(=O)Cc3ccc(Cl)c(Cl)c3)n2)no1	inactive
Cc1cc(NS(=O)(=O)c2ccc(NS(=O)(=O)Cc3ccc(Cl)c(Cl)c3)cc2)no1	inactive
Cc1cc(NS(=O)(=O)c2ccc(NC(=O)Cc3ccc4ccccc4c3)cc2)no1	inactive
O=C(Cc1ccc(Cl)c(Cl)c1)Nc1ccc(S(=O)(=O)Nc2ccccc2)cc1	inactive
O=C(Cc1ccc(Cl)c(Cl)c1)Nc1ccc(S(=O)(=O)Nc2cccc(C(=O)O)c2)cc1	inactive

SMILES	Potency
Cc1cc(NS(=O)(=O)c2ccc(NC(=O)Cc3cccc(Cl)c3)cc2)no1	inactive
Cc1cc(NS(=O)(=O)c2ccc(NC(=O)Cc3ccc(Cl)cc3Cl)cc2)no1	inactive
Cc1cc(NC(=O)c2ccc(NC(=O)Cc3ccc(Cl)c(Cl)c3)cc2)no1	inactive
Cc1cc(NS(=O)(=O)Cc2ccc(NC(=O)Cc3ccc(Cl)c(Cl)c3)cc2)no1	inactive
Cc1cc(NS(=O)(=O)c2ccc(NC(=O)Cc3ccc(Cl)cc3)cc2)no1	inactive
Cc1cc(NS(=O)(=O)c2ccc(NC(=O)Cc3ccc(Cl)c(C(F)(F)F)c3)cc2)no1	inactive
Cc1cc(NS(=O)(=O)c2ccc(NC(=O)Cc3ccc(Cl)c(Cl)c3)cc2)no1	inactive
O=C(Cc1ccc(Cl)c(Cl)c1)Nc1ccc(S(=O)(=O)Nc2cncnc2)cc1	inactive
Cc1cc(NS(=O)(=O)c2ccc(NC(=O)Cc3ccccc3)cc2)no1	inactive
Cc1cc(NS(=O)(=O)c2ccc(NC(=O)Cc3ccc(C)c(F)c3)cc2)no1	inactive
Cc1cc(NS(=O)(=O)c2ccc(NC(=O)Cc3ccc(Cl)c(Cl)c3)cc2)n(C)n1	inactive
Cc1cc(NS(=O)(=O)c2cccc(NC(=O)Cc3ccc(Cl)c(Cl)c3)c2)no1	inactive
O=C(Cc1ccc(Cl)c(Cl)c1)Nc1ccc(S(=O)(=O)O)cc1	inactive
O=C(Cc1ccc(Cl)c(Cl)c1)Nc1ccc(S(=O)(=O)Nc2ccn[nH]2)cc1	inactive
Cc1cc(N[S+](=O)([O-])c2ccc3cc(NC(=O)Cc4ccc(Cl)c(Cl)c4)ccc3c2)no1	inactive
COc1ccc(CC(=O)Nc2ccc(S(=O)(=O)Nc3cc(C)on3)cc2)cc1C	inactive
Cc1cc(NS(=O)(=O)c2ccc(NC(=O)Cc3ccc(Cl)c(Cl)c3)cc2)on1	inactive
Cc1cc(N(C)S(=O)(=O)c2ccc(NC(=O)Cc3ccc(Cl)c(Cl)c3)cc2)no1	31.5 µM (active)
Cc1cc(NS(=O)(=O)c2ccc(N(C)C(=O)Cc3ccc(Cl)c(Cl)c3)cc2)no1	inactive
